Assay outcomes: PubChem BioAssay, National Center for Advancing Translational Sciences (NCATS)
Pol iota inh = qHTS for Inhibitors of Polymerase Iota. 390,000 compounds, 1% hits. Potency, µM (top dose mostly 115 µM), usual class: inhibitors. DNA polymerase iota (Homo sapiens), Q9UNA4. AID 588590, 2011. Pol iota fluorescent replication assay, 10 min
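Fluorescent replication assay read twice, at 0 min and 10 min after adding 50 nM (final) substrate. Enzyme (10 nM) and compounds were first incubated 15 min at room temperature; enzyme-free buffer wells were negative controls.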
Pol kappa inh = qHTS for Inhibitors of Polymerase Kappa; DNA polymerase kappa (Homo sapiens), Q9UBT6; purified Pol kappa, fluorescent DNA synthesis assay, 10 min; Potency, µM (series often up to 107 µM), usual class: inhibitors; 400,000 compounds, 0.53% hits; AID 588579, 2011
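Activity was followed as the change in fluorescence between reads at 0 and 10 min after starting the reaction with 50 nM substrate. Beforehand, 10 nM polymerase had been preincubated with compound for 15 min at room temperature.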
Pol eta inh = qHTS for Inhibitors of Polymerase Eta | recombinant Pol eta, fluorescent DNA replication assay | Potency, µM (series often up to 114 µM), actives largely listed as inhibitors | DNA polymerase eta (Homo sapiens), Q9Y253 | 390,000 compounds, 1.2% hits
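Fluorescent replication assay: 50 nM final substrate added after a 15 min room-temperature compound preincubation with 10 nM enzyme. Signal taken at 0 min and again at 10 min.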
FEN1 inh = qHTS Assay for the Inhibitors of Human Flap endonuclease 1 (FEN1); Recombinant FEN1 flap cleavage, fluorescence, 15 min; Potency, µM (series often up to 114 µM), hits mostly inhibitors; 390,000 compounds, 0.35% hits; also: nearly all actives have a fitted effect of over 65% in size
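Quantitative HTS format: each compound was titrated, incubated with 10 nM nuclease for 15 min at room temperature, then challenged with flap substrate at 50 nM final. Signal change over 15 min gave concentration–effect curves.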
WRN helicase inh = qHTS for Inhibitors of WRN Helicase | Potency, µM (series often up to 114 µM), actives largely listed as inhibitors | 360,000 compounds, 0.46% hits | WRN helicase unwinding, fluorescent forked duplex, kinetic | Bifunctional 3'-5' exonuclease/ATP-dependent helicase WRN (Homo sapiens), Q14191; also: nearly all actives have a fitted effect of over 55% in size
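WRN at 20 nM final was preincubated with compound for 15 min at room temperature; reaction started with 100 nM forked duplex oligonucleotide carrying fluorophore and quencher plus 2 mM ATP (final). Unwinding followed kinetically by red fluorescence (ex 525/em 598 nm).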
Pol beta inh = qHTS Assay for Inhibitors of DNA Polymerase Beta | 340,000 compounds, 1.3% hits | Potency, µM (top dose mostly 114 µM), usual class: inhibitors | Pol beta primer extension/strand displacement, fluorescence kinetic
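Homogeneous kinetic assay of primer extension and strand displacement by 10 nM Pol beta, preincubated 15 min at room temperature with compound before 50 nM substrate (final) was added. Read at 0 and 10 min; four-parameter Hill fit.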
Numbers stand for hits; n = inactive; u = inconclusive; x = not tested or not shown; ! = a repeat was not active; [ ] = another dose, or the depositor's remark. A selection: hits, their analogues and other compounds. The true share with any hit is near 2.4%. Calls follow the shape of the dose curve; as a rule, active = well fitted curve in the direction sought with a large enough effect; inconclusive = small, poorly fitted or top-dose-only effect, or another doubt; inactive = no such curve, though single readings can be large; an effect the other way counts as inactive or inconclusive.

SMILES | Pol iota inh | Pol kappa inh | Pol eta inh | FEN1 inh | WRN helicase inh | Pol beta inh
CCn1c(C)c(C(C)=O)c(N2CCN(C(=O)c3ccco3)CC2)nc1=S | u | n | n | n | n | n
Cc1cc(C)nc(SCCc2ccncc2)n1 | 22.4µM | n | n | n | n | n
CCCc1cc(C(=O)N2CCN(C(c3ccccc3)c3ccccc3)CC2)no1 | u | 89µM | u | n | n | n
Clc1ccc2oc(-c3ccccc3)cc(=NCCCN3CCOCC3)c2c1 | n | n | n | n | n | n
NS(=O)(=O)c1cccc(NC(=O)c2ccc3nc[nH]c3c2)c1 | u | u | 79µM | n | u | 50µM
O=C(N/N=C/c1c(O)ccc2ccccc12)c1cccnc1 | n | n | n | n | n | n
O=C(N/N=C/c1ccncc1)c1ccc(NC(=O)c2cccc(Cl)c2)cc1 | u | u | u | n | n | 8.9µM
C[C@@H]1NC(=O)c2cc([N+](=O)[O-])cc(I)c2NCCCC[C@@H](C(N)=O)NC(=O)[C@H](CCC(=O)O)NC1=O | 40µM | u | 22µM | n | n | n
O=C(NCCc1ccccc1)C(c1cccs1)N(C(=O)c1csnn1)C1CC1 (centres undefined) | 89µM | n | n | n | n | n
COc1cc(O)c2c(=O)c3c(OC)c(O)ccc3oc2c1 | n | n | n | n | n | n
CCCCC1=CC2=C(c3ccco3)C(=O)C(C)(OC(=O)c3ccc(OC)cc3)C(=O)C2=CN1Cc1ccccc1 (centres undefined) | u | n | 50µM | n | n | 45µM
Cc1cc(=O)[nH]c(N/N=C/c2cccc(Br)c2)n1 | n | n | n | n | n | n
CS(=O)(=O)c1ccc2nc(NC(=O)Nc3cccc(Cl)c3)sc2c1 | u | n | n | n | n | 50µM
Cc1cccc(OCC(=O)Nc2cc(NC(=O)COc3cccc(C)c3C)cc(C(=O)O)c2)c1C | n | n | u | n | n | 10µM
CCCCC1=CC2=C(c3ccco3)C(=O)C(C)(OC(=O)c3ccc(OC)cc3)C(=O)C2=CN1C1CCCCC1 (centres undefined) | n | n | n | n | n | u
Cc1ccc(/C=C2/NC(=O)N(c3ccccc3)C2=O)o1 | n | n | n | n | n | n
CCOc1ccc(N=C2NC(=O)S/C2=C\c2ccc(N(C)C)cc2)cc1 | u | n | 79µM | u | u | n
CCN(CC)S(=O)(=O)c1ccc(NC(=O)CCC2CCCCC2)cc1 | n | n | n | n | n | n
Cc1ccc(OCC(=O)N/N=C/c2cccn2C)cc1C | n | n | n | n | n | n
O=C(CS(=O)(=O)c1ccccc1)Nc1ncc([N+](=O)[O-])s1 | n | n | n | n | n | n
Cc1ccc(NC(=O)CN2C(=O)S/C(=C\c3cc(C)n(-c4ccc(C(=O)O)cc4)c3C)C2=O)cc1 | u | n | 79µM | u | n | 79µM
Cc1ccccc1NC(=S)N1CCN(Cc2ccc3c(c2)OCO3)CC1 | n | n | n | n | n | n
CC(C)c1ccc(/C=c2\sc3nc(-c4ccncc4)nn3c2=O)cc1 | n | n | u | n | n | n
COc1ccc(S(=O)(=O)NNC(=O)C(=O)NNc2ccccn2)cc1 | n | n | n | n | n | n
Cc1ccc(NC(=O)Cc2ccc(Cl)cc2)cc1S(=O)(=O)N1CCCCCC1 | n | n | u | n | n | x
SMILES | Pol iota inh | Pol kappa inh | Pol eta inh | FEN1 inh | WRN helicase inh | Pol beta inh
Nc1c(SCCC(=O)O)ccc2c1C(=O)c1ccccc1C2=O | u | n | n | u | u | u
COc1cc(/C=N/NC(=O)c2ccc(=O)[nH]n2)ccc1O | 100µM | u | u | n | n | 20µM
COc1cc(/C=C/c2nnc3c4ccccc4ncn23)cc(OC)c1OC | n | n | n | n | 56µM | u
CCCOc1ccc(/C=C2\SC(N)=NC2=O)cc1OC | u | n | n | n | n | 56µM
O=S(=O)(Nc1ccc(N=Nc2ccc(O)c3ccccc23)cc1)c1ccccc1 | n | n | u | n | n | n
COc1ccc(OC)c(CCNC(=O)CSc2ccsc2[N+](=O)[O-])c1 | 44.7µM | u | 39.8µM | n | n | n
COc1nnc(-c2ccc(N3CCOCC3)c(NC(C)=O)c2)c2ccccc12 | n | n | n | n | n | n
O=C(NCCc1cn2ccccc2n1)c1cc(COc2ccc3ncccc3c2)on1 | n | n | n | n | n | 39.8µM
CC1=[N+](C)c2ccc3ccccc3c2C1(C)C | u | n | n | u | 25.1µM | n
Cc1ccc([N+](=O)[O-])cc1S(=O)(=O)Nc1ccc(C(=O)NCC2CCCO2)cc1 (centres undefined) | u | n | 79.4µM | n | n | x
COc1ccc(OC)c2sc(NC(=O)c3cccc(N4C(=O)CCC4=O)c3)nc12 | 28µM | n | u | u | u | u
Cc1ccc(-c2ccc3c(c2)O[C@H](CN(C)C(=O)CC2CC2)[C@H](C)CN([C@@H](C)CO)S3(=O)=O)cc1 | x | x | n | x | n | x
COc1ccc(/C=N/Nc2ncnc3c2[nH]c2ccc(C)cc23)c(OC)c1OC | n | n | 25µM | u | u | n
COc1ccc(-c2ccc3c(c2)S(=O)(=O)c2cccc(C(=O)NCc4cc(C)oc4C(F)(F)F)c2C3=O)cc1OC | u | u | 11µM | n | n[11.6 µM] | x
CC(=O)c1ccc(NC(=S)NC(=O)/C=C/c2ccc(F)cc2)cc1 | n | n | n | n | n | n
O=C(CCC(=O)c1cccs1)Nc1ccc(N2CCCCC2)cc1 | u | u | 89µM | n | n[11.6 µM] | u
Cc1ccc(CNC(=O)c2ccc(N3CCC4(CC3)CC(c3ccccc3)=NO4)c(NC(=O)c3ccccc3)c2)cc1 | u | n | n | n | n | x
Cc1c2ccccc2nc2c(F)c(NC(C)C)c(F)c(F)c12 | 18µM | u | n | n | n | n
COc1ccc(/C=N/Nc2nn3cnnc3c3ccccc23)cc1 | n | n | u | u | u | 1.8µM
COc1ccc(OC)c(N=c2ssnc2Cl)c1 | u | n | n | n | 56µM | n
S=c1[nH]nc(-c2ccccn2)n1/N=C/c1ccc(-c2ccccc2Cl)o1 | n | n | n | n | n | 22µM
Cc1cc(NC(=O)c2cc(-c3ccco3)on2)n(-c2ccccc2)n1 | 89µM | n | n | n | n[11.6 µM] | u
Cc1cc(NC(=O)CSc2nnc(C)c(=O)n2N)no1 | u | n | n | n | n | n
CC1=NN(c2ccccc2)C(=O)/C1=C/C=C/c1ccccc1 | n | n | 15.8µM | n | n[11.6 µM] | n
CCOC(=O)N/N=C(C)/C=C/c1ccco1 | n | n | n | n | n | n
